High-throughput results as filed in PubChem.
Only some compounds are listed: those with a hit (about 19% of all), similar ones and a draw of the others.
ELG1 repair inh – blocks ELG1-dependent DNA repair in HEK293T cells; HEK293T ELG1-luciferase reporter, luminescence, 16 h; DNA damage induced by 5-fluorouridine; 2.3% of 330,000 active; Potency, µM (titrated, usually from 46.1 µM), most hits filed as inhibitors; further: nearly all actives have a fitted effect of over 55% in size
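5-Fluorouridine DNA damage + compound/DMSO, 2,000 cells/well, 16 h, 37 °C/5% CO2. ONE-Glo, 30 min RT, luminescence. Readout = decrease in reporter signal.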
TDP1 cell CPT – growth inhibition of DT40 Tdp1-/-;hTDP1 cells with camptothecin (screen for TDP1 inhibitors) | Potency, µM (top dose mostly 46.2 µM), most hits filed as inhibitors | 12% of 420,000 active | AID 686979 | chicken DT40 Tdp1-/-;hTDP1 cells + 20 nM CPT, ATP luminescence, 48 h; further: nearly all actives have a fitted effect of over 55% in size
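Chicken DT40 Tdp1-/- cells complemented with human TDP1, 400 cells/well, exposed to compounds plus 20 nM camptothecin for at least 48 h at 37 C; viability read as ATP content by CellTiter-Glo luminescence.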
HT1080 IDH1KD tx – HT-1080 IDH1 knockdown cell toxicity (counter line) | HT-1080 IDH1 knockdown viability, ATP luminescence, 48 h | Potency, µM (highest dose often 46.1 µM), most hits filed as cytotoxic | 2% of 360,000 active
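Knockdown cells (IDH1KD HT-1080) received compounds 2 h after plating at 750 cells/well and were kept 48 h at 37 °C in 5% FBS RPMI. A CellTiter-Glo luminescence read gave % activity for curve fitting.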
TDP1 cell noCPT – qHTS for Inhibitors of human tyrosyl-DNA phosphodiesterase 1 (TDP1): qHTS in cells in absence of CPT; DT40 Tdp1-/- hTDP1 cells, no CPT, ATP luminescence, 48 h; Potency, µM (doses to about 46.2 µM), usual class: inhibitors; 15% of 420,000 active; AID 686978, 2013; further: nearly all actives have a fitted effect of over 55% in size
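A cellular qHTS used chicken DT40 cells lacking endogenous Tdp1 but carrying stably transfected human TDP1. Compounds were applied without camptothecin, and cell growth kinetics were judged by ATP-dependent luminescence after ≥48 hr.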
IL1B secr inh – blocks inflammasome-driven IL-1 beta release; THP-1 LPS/ATP IL-1B secretion, AlphaLISA, 16 h; hits give low values; activity change, % at 57.5 µM; 4.7% of 360,000 active; AID 743279; in the data active means activity change below about -50%; inconclusive means mostly about -30% to -49%
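THP-1 cells pretreated 1 hr with compounds (up to 57.5 uM final), then stimulated with LPS (250 ng/mL final) plus ATP (1.25 mM final); secreted IL-1B measured by AlphaLISA after 16 hr, decreased signal indicating inhibition.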
HT1080NT lethal – kills 2HG-producing HT-1080-NT fibrosarcoma cells; 1.6% of 360,000 active; AID 686970; Potency, µM (top dose mostly 46.1 µM), actives largely listed as cytotoxic; HT-1080-NT fibrosarcoma viability, CellTiter-Glo ATP luminescence, 48 h;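 further: NT is the 2HG producing partner of a matched IDH1 knockdown line; nearly all actives have a fitted effect of over 55% in size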
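Read-out is CellTiter-Glo luminescence after 10 minutes at room temperature, following 48 hours' compound treatment of HT-1080-NT cells (750 cells/well, RPMI, 5% FBS, 37 degrees C).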
Numbers stand for hits; - = inactive; ? = inconclusive; . = not tested or not shown. Unless noted, the call rests on the fitted dose curve; in most records, active means well fitted curve in the direction sought with a large enough effect; inconclusive means small, poorly fitted or top-dose-only effect, or another doubt; inactive means no such curve, though single readings can be large; an effect the other way counts as inactive or inconclusive.

SMILES	ELG1 repair inh	TDP1 cell CPT	HT1080 IDH1KD tx	TDP1 cell noCPT	IL1B secr inh	HT1080NT lethal
O=C(NCc1ccccc1Cl)C1CCCN(c2nc3ccccc3n3cccc23)C1 (stereo not drawn)	.	18µM	.	21µM	.	.
C[C@@H]1CN([C@H](C)CO)C(=O)Cc2cc(NC(=O)CCC(F)(F)F)ccc2O[C@@H]1CN(C)C(=O)Nc1ccccc1	?	-	-	-	-	-
CCOc1ccc(CCN2C(=O)C(=O)N([C@@H](CC(C)C)CN3CCC[C@@H]3CN3C(=O)C(=O)NC[C@@H]3Cc3ccccc3)C[C@@H]2CC(C)C)cc1	.	?	?	23µM	?	?
CC(=O)c1ccc(N2CCC(C)CC2)c(F)c1	-	-	-	-	-	-
O=C(N/N=C/c1ccccc1)c1c(O)c2ccccc2[nH]c1=O	?	9.2µM	-	12µM	-	-
CCCCN(C(=O)c1ccc(N(C)S(=O)(=O)c2ccc(C)cc2)cc1)c1c(N)n(CC(C)C)c(=O)[nH]c1=O	.	-	-	-	-	-
C[C@@H]1CN([C@@H](C)CO)C(=O)c2cc(Br)cnc2O[C@H]1CN(C)C(=O)NC1CCCC1	.	-	-	-	-	-
CCc1cccc(NS(=O)(=O)c2ccc3c(c2)n(C)c(=O)n3C)c1	-	10µM	-	9.2µM	-	-
CC(C)CN1CCC(C(=O)NC(c2ccc(F)cc2)c2ccc3ccccc3n2)CC1 (stereo not drawn)	.	?	-	23µM	?	-
OCCC1CN(Cc2nc(-c3ccccc3)cs2)CCN1Cc1ccc(F)cc1 (stereo not drawn)	-	23µM	-	16µM	-76	-
NC(=O)C1CN(C(=O)c2nn(Cc3ccccc3)c(=O)c3ccccc23)c2ccccc2O1 (stereo not drawn)	-	?	?	?	-	-
O=C(OCC(=O)N(CCc1ccccc1)Cc1ccccc1)c1cccc(S(=O)(=O)N2CCOCC2)c1	.	?	-	7.31µM	-	-
CCOC(=O)/C=c1\s/c(=C\c2ccc(-c3ccccc3)cc2)c(=O)n1CC(=O)NCc1ccc2c(c1)OCO2	-	9.2µM	-	9.2µM	-	-
CCCCCCCCCCCCN1[C@@H](CC(=O)OC)c2cc(F)ccc2S1(=O)=O	.	?	-	10µM	-	?
COc1ccc(S[C@@H](CCN2CC[C@H](O)CCC2=O)c2ccccc2)cc1	-	?	-	?	-	-
O=C1Nc2ccc(Br)cc2/C1=C/C(=O)c1ccccc1	.	5.8µM	?	4.61µM	-103.4	?
CCOc1ccc(S(=O)(=O)n2nc(C)c(S(=O)(=O)N3CCCCC3)c2C)cc1	.	-	.	-	.	.
Cc1c(-c2cccc(Cl)c2)nc2ccccc2c1C(=O)OCC(=O)Nc1ccc2c(c1)OCO2	18µM	?	?	?	-59	-
Cc1ccnc(NC(=O)CN(C)S(=O)(=O)c2cccc3nsnc23)c1	-	?	-	7.3µM	-	-
CC1=C(C(=O)OCc2ccccc2)C(c2ccccc2[N+](=O)[O-])NC(=O)N1C (stereo not drawn)	-	?	-	23µM	-	-
Cc1ccc(C)c(NC2=NC3(CCCCC3)N=C(N)N2)c1	-	-	-	-	-	-
Cc1ccc(NC(=O)NCCOCCn2c(=O)oc3ccccc32)c(C)c1	.	4.6µM	.	5.8µM	.	.
COc1ccc(-c2cc(C(=O)NCCc3ccc(OC)c(OC)c3)c3c(-c4ccc(F)cc4)[nH]nc3n2)cc1	.	-	.	-	.	.
O=C(CCC1N=C2c3ccccc3N=C(SCC(=O)NCc3ccco3)N2C1=O)NCc1ccco1 (stereo not drawn)	-	-	-	-	-	-
CCc1noc(C)c1C(=O)OCC(=O)NCc1ccccc1	-	-	-	-	-	-
SMILES	ELG1 repair inh	TDP1 cell CPT	HT1080 IDH1KD tx	TDP1 cell noCPT	IL1B secr inh	HT1080NT lethal
Cc1cc(OC(=O)c2ccc(Cl)cc2Cl)c([N+](=O)[O-])c(=O)[nH]1	-	-	-	-	-	-
COc1ccc2[nH]c(=O)c(CN(Cc3ccc4c(c3)OCO4)C(C)=O)cc2c1	-	?	-	-	-	-
Clc1ccc(OCc2cn3cccnc3n2)c2ncccc12	?	-	-	-	-	-
CC(C)CC(=O)NC(c1cccs1)c1ccc2cccnc2c1O (stereo not drawn)	-	2.9µM	?	0.58µM	-	?
O=C(Nc1ccc(Cl)cc1)Nc1ccc(N2CCCC2)c(S(=O)(=O)Nc2ccccc2Cl)c1	-	5.17µM	6.51µM	5.17µM	-52.2	?
CC(=O)Nc1cccc(-c2ccnc3c2CC(C(=O)NCc2ccc(F)c(F)c2)O3)c1 (stereo not drawn)	.	3.3µM	?	3.3µM	-	?
COc1ccc(-c2cc(-c3ccc4c(c3)NC(=O)CO4)nc3c2COc2ccc(F)cc2-3)cc1	.	?	.	1.5µM	.	.
O=S(=O)(c1ccccc1)N1N=C(c2ccc(Br)cc2)CC1c1ccco1 (stereo not drawn)	?	16µM	-	16µM	?	-
COc1cccc(C(=O)NC2CCN(CC(=O)Nc3cccc(C)c3C)CC2)c1	-	-	-	?	-	-
Cc1ccccc1C(=O)NC(=S)Nc1ccc(Cc2ccncc2)cc1	?	-	-	?	-	-
